The text below walks through data of PubChem BioAssay AID2253 (Southern Research Specialized Biocontainment Screening …, 2010).

Structures are written as SMILES. The whole screen tested about 2,200 compounds, of which about 1,300 (59%) were called active. No rule for the calls is given here. The set was probably picked from earlier hits. A selection follows. Entries with a potency or affinity are not part of this list.

This test in a line: human monocytic cell viability reduction – S. typhimurium screen hits, cytotoxicity control for Salmonella PhoP regulon inhibitors, dose response (AID 2253). Conditions: THP-1 viability, CellTiter-Glo luminescence, 72 h; series mostly up to 50 µM. (Cellular ATP, detected with luciferase, serves as a proxy for viable cell number.)
Regarding `CCCc1cc(=O)oc2cc(OCC(=O)N3CCc4ccccc43)ccc12`, the result was inactive.
`CCn1c(SCc2ccc(F)cc2)nc2ccccc2c1=O`: the molecule was called inactive.
To `COc1cccc(-n2c(N)c(C(=O)Nc3c(C)n(C)n(-c4ccccc4)c3=O)c3nc4ccccc4nc32)c1` belongs “inactive”; to `COc1cc(Cc2cc(N)nc(N)n2)cc(OC)c1OC`, “inactive”.
In the case of `Cn1c(N)c(C(=O)COC(=O)C2CCCCC2)c(=O)n(C)c1=O`, the molecule was called inactive.
Turning to `CCC(OC(=O)C(NC(=O)c1ccccc1)c1ccccc1)C(=O)Nc1cc(C)on1` (stereo not drawn), the result was inactive.
Take `O=C(NCCc1ccc(Cl)cc1)/C(=C/c1cccnc1)NC(=O)c1ccccc1`: the result was inactive.
Consider `O=C(N/N=C/c1coc2ccc(Cl)cc2c1=O)c1cc(O)cc(O)c1`, for which the outcome was inactive.
For the molecule `Cc1occc1C(=O)n1cnc2ccccc21`, the molecule was classed as inactive.
For `O=c1[nH]c2ccccc2n1C1=CCCC1`, the call was inactive.
With `Cc1ccc2c(c1)cc(CN(Cc1ccc3c(c1)OCO3)C(=O)c1cnccn1)c1nnnn12`, the result was inactive.
Take `COC(=O)c1sccc1N/N=C(\C)c1ccc(F)c(Cl)c1`: the molecule was called inactive.
In the case of `CCOc1ccc(CSC(CC(=O)O)C(=O)O)cc1` (stereo not drawn), the molecule was classed as inactive.
To `CC(=O)N1C(=O)C2(C(C#N)=C(N)Oc3c2c(C)nn3-c2ccccc2)c2ccccc21` (stereo not drawn) belongs “inactive”.
For the molecule `O=C(NCc1ccc2c(c1)OCO2)c1ccc(-n2cnnn2)cc1`, the outcome was inactive.
For `Cc1cc(C)cc(NC(=O)CSc2nc3c(c(=O)[nH]2)CN(Cc2ccc(F)cc2)CC3)c1`, the result was inactive.
The same measure for `Cn1cc(C(CC(=O)O)C(=O)O)c2ccccc21` (stereo not drawn): “inactive”; for `c1ccc(OCCCN2CCCC2)cc1`: “inactive”; for `CCOc1ccccc1OCC(=O)Nc1ccc(S(=O)(=O)Nc2nc(C)cc(C)n2)cc1`: “inactive”.
Turning to `COCCNC(=O)c1ccccc1NS(=O)(=O)c1ccc(Br)s1`, the call was inactive.
For `Cc1[nH]n(-c2ccccc2)c(=O)c1-c1ccc(Cl)cc1`, the molecule was classed as inactive.
Turning to `Cc1nn(-c2ccccc2)c(C)c1C(=O)OC/C(O)=C(\C#N)c1nc2ccccc2[nH]1`, the molecule was classed as inactive.
`C/C(=C\C(=O)OCCCCCCCCC(=O)O)C[C@@H]1OC[C@H](C[C@@H]2O[C@H]2[C@@H](C)[C@H](C)O)[C@@H](O)[C@H]1O`: the outcome was inactive.
As to `O=C1C2C3c4ccccc4C(c4ccccc43)C2C(=O)N1c1cccc2cccnc12` (stereo not drawn), the result was inactive.
To `Brc1ccc2cccnc2c1` belongs “inactive”; to `CCc1cc2c(NCCC(=O)O)nc(C)nc2s1`, “inactive”; to `c1ccc(Oc2cc(-c3ccccc3)ncn2)cc1`, “inactive”.
Regarding `Cc1cc(=O)[nH]c(N/N=C/c2c[nH]c3ccccc23)n1`, the molecule was called inactive.
On to `CCOc1ccc(S(=O)(=O)Nc2ccc(C(=O)N/N=C/c3c(C)nn(-c4ccccc4)c3N3CCCC3)cc2)cc1`, for which the call was inactive.
As to `COc1ccc(-c2cc(C(=O)O)[nH]n2)cc1OC`, the outcome was inactive.
`Fc1ccc(-c2n[nH]c(=S)n2/N=C/c2c[nH]c3ccccc23)cc1`: the call was inactive.
Consider `Cn1cccc1C(=O)OCc1csc(-c2ccccc2)n1`, for which the molecule was classed as inactive.
As to `N#CC1(C#N)COC23CCCCC2C1(C#N)C(=N)O3` (stereo not drawn), the outcome was inactive.
Consider `O=C(NC(CO)Cc1ccc([N+](=O)[O-])cc1)C(Cl)Cl` (stereo not drawn), for which the molecule was called inactive.
On to `Cc1nc(C(=O)Nc2ccc(Cl)cc2)nn1-c1ccc([N+](=O)[O-])cc1`, for which the result was inactive.
Consider `CCOC(=O)C1(S(=O)(=O)c2ccccc2)CCN(Cc2ccc(Cl)cc2)CC1`, for which the molecule was called inactive.
Consider `Cc1ccc(NC(=O)C2CC(=O)NC(N3CCCCC3)=N2)cc1Cl` (stereo not drawn), for which the outcome was inactive.
Turning to `CCN(CC)C(=O)CP(=O)(c1ccccc1)c1ccccc1`, the call was inactive.
`CCn1c2ccccc2c2cc(NC(=O)C(C)Oc3ccccc3)ccc21` (stereo not drawn): the outcome was inactive.
Regarding `O=C(CCNS(=O)(=O)c1cccc2nsnc12)NCc1cccs1`, the molecule was classed as inactive.
To `O=C(OCC1COc2ccccc2O1)c1ccccc1F` (stereo not drawn) belongs “inactive”; to `CCC1C2CN(C(C)=O)CC=C2C(C#N)=C(N)C1(C#N)C#N` (stereo not drawn), “inactive”; to `O=C(CCCN1C(=O)CCC1=O)Nc1ccc2c(c1)OCCO2`, “inactive”.
For the molecule `CCCNC(=O)CSc1nnc(C)s1`, the result was inactive.
As to `CC(=O)Nc1cccc(OC(=O)c2ccoc2C)c1`, the outcome was inactive.
For `CO/N=C(/C(=O)N[C@@H]1C(=O)N2C(C(=O)O)=CCS[C@H]12)c1cnc(N)s1`, the outcome was inactive.
As to `COc1ccc(-c2ccccc2)cc1NCc1ccccc1C`, the outcome was inactive.
`CCOC(=O)Cc1ccc2sc(-c3ccccc3)nc2c1`: the molecule was called inactive.
For the molecule `CC(C)NC(=O)CSc1nc(N)c(NC(=O)c2ccccc2F)c(=O)[nH]1`, the result was inactive.
For the molecule `COC(=O)Cc1c(C)nc2nc(NCc3ccc(Cl)cc3)[nH]n2c1=O`, the result was inactive.
Turning to `CN1c2ccccc2C(O)=C(C(=O)Nc2ccccc2)S1(=O)=O`, the molecule was called inactive.
Regarding `O=C(O)CCCCCN1C(=O)c2ccc(C(=O)O)cc2C1=O`, the call was inactive.
Consider `CC(=O)N1N=C(c2ccco2)CC1c1ccc(Br)cc1` (stereo not drawn), for which the molecule was called inactive.
`CCOC(=O)CN(C)Cc1c[nH]c2ccccc12`: the outcome was inactive.
To `O=C(c1ccccc1S(=O)(=O)NCc1ccccc1)N1CCCC1` belongs “inactive”.
For `CN(C)CCOC(=O)Cc1ccc(Cl)cc1`, the result was inactive.
As for `O=C(c1cccnc1Nc1ccc2c(c1)CCC2)N1CCOCC1`, the call was inactive.
For the molecule `O=C(NCc1ccco1)c1ccc(Br)s1`, the call was inactive.
As for `Cn1c(=O)n(CC(=O)Nc2ccccc2)c2ccccc21`, the call was inactive.
Take `O=C(/C=C/c1ccccc1)N/C(=C/c1ccccc1)C(=O)N1CCOCC1`: the call was inactive.
With `CN(C)c1ccnc(-n2cccc2/C=N/OCc2ccccc2)c1C#N`, the outcome was inactive.
The same measure for `COC(=O)c1sc2nc(CSc3nc4ccc(C)cc4[nH]3)[nH]c(=O)c2c1C`: “inactive”; for `CCc1cccc2c(C#N)cn(CC(=O)NCCOC)c12`: “inactive”.
Regarding `CN1CCN(c2c(F)cc3c(=O)c(C(=O)O)cn4c3c2SCC4)CC1`, the molecule was called inactive.
Take `S=c1nc(-c2ccccc2)oc2c1CCCC2`: the outcome was inactive.
On to `CCC(CC)C(=O)NCCc1ccc(OC)cc1`, for which the outcome was inactive.
On to `COc1ccc(-c2ccc(C#N)c(SCC(=O)NCCc3ccccc3)n2)cc1OC`, for which the molecule was called inactive.
In the case of `N#CC1=C(S)N(c2ccccc2)C(c2ccc(-c3ccccc3Cl)o2)NC1=O` (stereo not drawn), the outcome was inactive.
The same measure for `CCOC(=O)c1ccc2c(c1)C(=O)N(C1CCCCC1)C2=O`: “inactive”; for `O=c1c2ccccc2nnn1Cc1ccccn1`: “inactive”; for `CCOC(=O)N1CCN(C(=O)c2cn(CC(C)C)c(=O)c3c2c2ccccc2n3C)CC1`: “inactive”.
Take `N#CCOC(=O)c1sccc1-n1cccc1`: the call was inactive.
For the molecule `Cc1cc(C)c(C#N)c(SCc2cn3ccccc3n2)n1`, the molecule was called inactive.
